According to ChEMBL document CHEMBL2218924, “A broad activity screen in support of a chemogenomic map for kinase signalling research and drug discovery” (Biochem J, 2013):

Key:
[1] = molecular target: T1, Phosphorylase b kinase gamma catalytic chain, liver/testis isoform (Homo sapiens) (UniProt P15735); details: at 1 µM
T1 sequence (whole entry): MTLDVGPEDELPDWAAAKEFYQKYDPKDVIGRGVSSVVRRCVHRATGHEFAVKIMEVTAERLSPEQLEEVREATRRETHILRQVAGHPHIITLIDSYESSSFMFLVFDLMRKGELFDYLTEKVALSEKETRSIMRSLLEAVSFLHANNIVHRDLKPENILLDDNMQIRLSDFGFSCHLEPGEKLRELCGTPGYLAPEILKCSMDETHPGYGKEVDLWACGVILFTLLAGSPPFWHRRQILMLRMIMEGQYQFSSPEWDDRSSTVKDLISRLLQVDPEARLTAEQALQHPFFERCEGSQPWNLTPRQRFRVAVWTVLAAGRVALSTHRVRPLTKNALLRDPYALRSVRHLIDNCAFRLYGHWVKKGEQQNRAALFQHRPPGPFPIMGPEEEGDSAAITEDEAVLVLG

[2] = molecular target: T1, Phosphorylase b kinase gamma catalytic chain, liver/testis isoform (Homo sapiens); details: at 10 µM
[3] = molecular target: Serine/threonine-protein kinase pim-1 (Homo sapiens) (UniProt P11309); details: at 1 µM
Sequence of Serine/threonine-protein kinase pim-1 (Homo sapiens) (P11309 whole entry, looked up): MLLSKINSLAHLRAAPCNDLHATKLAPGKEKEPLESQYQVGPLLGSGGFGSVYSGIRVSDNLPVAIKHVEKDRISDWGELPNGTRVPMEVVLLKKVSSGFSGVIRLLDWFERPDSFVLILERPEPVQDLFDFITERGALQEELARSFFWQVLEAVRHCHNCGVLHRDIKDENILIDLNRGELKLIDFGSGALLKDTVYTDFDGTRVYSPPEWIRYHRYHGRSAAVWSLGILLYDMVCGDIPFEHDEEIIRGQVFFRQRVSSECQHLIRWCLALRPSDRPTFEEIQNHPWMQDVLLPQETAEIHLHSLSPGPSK

[4] = molecular target: Serine/threonine-protein kinase pim-1 (Homo sapiens) (UniProt P11309); details: at 10 µM
[5] = molecular target: Serine/threonine-protein kinase pim-2 (Homo sapiens) (UniProt Q9P1W9); details: at 1 µM
Sequence of Serine/threonine-protein kinase pim-2 (Homo sapiens) (Q9P1W9 whole entry, looked up): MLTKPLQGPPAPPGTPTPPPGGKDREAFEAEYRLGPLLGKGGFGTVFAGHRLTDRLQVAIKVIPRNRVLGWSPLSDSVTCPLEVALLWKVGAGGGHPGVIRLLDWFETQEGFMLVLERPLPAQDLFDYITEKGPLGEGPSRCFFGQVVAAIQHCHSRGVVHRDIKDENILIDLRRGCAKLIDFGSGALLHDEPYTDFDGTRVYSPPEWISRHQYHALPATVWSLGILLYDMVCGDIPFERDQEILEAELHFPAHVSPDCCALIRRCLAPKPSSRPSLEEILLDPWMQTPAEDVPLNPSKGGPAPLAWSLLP

[6] = molecular target: Serine/threonine-protein kinase pim-2 (Homo sapiens) (UniProt Q9P1W9); details: at 10 µM
[7] = molecular target: Serine/threonine-protein kinase pim-3 (Homo sapiens) (UniProt Q86V86); details: at 1 µM
[8] = molecular target: Serine/threonine-protein kinase pim-3 (Homo sapiens) (UniProt Q86V86); details: at 10 µM
[9] = molecular target: Serine/threonine-protein kinase PLK1 (Homo sapiens) (UniProt P53350); details: at 1 µM
Sequence of Serine/threonine-protein kinase PLK1 (Homo sapiens) (P53350 whole entry): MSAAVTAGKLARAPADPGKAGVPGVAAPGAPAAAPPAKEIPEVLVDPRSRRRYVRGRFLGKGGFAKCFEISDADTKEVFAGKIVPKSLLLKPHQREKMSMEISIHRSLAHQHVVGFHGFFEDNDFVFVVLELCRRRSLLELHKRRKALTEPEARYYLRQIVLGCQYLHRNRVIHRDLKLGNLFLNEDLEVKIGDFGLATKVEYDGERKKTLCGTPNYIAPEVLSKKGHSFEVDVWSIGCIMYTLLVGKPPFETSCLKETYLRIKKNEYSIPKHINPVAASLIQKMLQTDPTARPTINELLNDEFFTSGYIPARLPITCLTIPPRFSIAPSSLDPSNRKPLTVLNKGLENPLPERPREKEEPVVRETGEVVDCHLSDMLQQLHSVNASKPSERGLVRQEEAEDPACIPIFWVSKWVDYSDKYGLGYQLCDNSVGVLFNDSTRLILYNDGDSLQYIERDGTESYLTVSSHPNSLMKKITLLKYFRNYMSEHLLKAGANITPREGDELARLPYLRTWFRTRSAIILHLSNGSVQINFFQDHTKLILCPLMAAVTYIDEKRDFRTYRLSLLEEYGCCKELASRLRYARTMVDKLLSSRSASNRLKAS

[10] = molecular target: Serine/threonine-protein kinase PLK1 (Homo sapiens) (UniProt P53350); details: at 10 µM
[11] = molecular target: Serine/threonine-protein kinase PLK3 (Homo sapiens) (UniProt Q9H4B4); details: at 1 µM
Sequence of Serine/threonine-protein kinase PLK3 (Homo sapiens) (Q9H4B4 whole entry, looked up): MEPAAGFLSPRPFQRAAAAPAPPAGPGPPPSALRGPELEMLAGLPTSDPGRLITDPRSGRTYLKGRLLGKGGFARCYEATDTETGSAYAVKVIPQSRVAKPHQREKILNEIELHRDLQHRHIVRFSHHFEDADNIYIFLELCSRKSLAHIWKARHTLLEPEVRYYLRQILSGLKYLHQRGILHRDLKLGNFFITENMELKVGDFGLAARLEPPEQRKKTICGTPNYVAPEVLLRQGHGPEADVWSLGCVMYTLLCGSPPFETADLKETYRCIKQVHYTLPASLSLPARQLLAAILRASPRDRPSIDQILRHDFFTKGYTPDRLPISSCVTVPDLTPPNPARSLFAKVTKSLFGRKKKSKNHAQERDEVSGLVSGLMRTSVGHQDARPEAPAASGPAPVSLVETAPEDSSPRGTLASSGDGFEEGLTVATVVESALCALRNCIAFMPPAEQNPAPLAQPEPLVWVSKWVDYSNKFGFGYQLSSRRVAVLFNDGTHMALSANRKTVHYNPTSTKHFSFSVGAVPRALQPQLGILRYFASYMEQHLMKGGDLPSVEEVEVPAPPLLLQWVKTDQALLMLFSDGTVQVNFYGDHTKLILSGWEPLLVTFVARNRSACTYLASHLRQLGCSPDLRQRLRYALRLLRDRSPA

[12] = molecular target: Serine/threonine-protein kinase PLK3 (Homo sapiens) (UniProt Q9H4B4); details: at 10 µM
[13] = molecular target: T2, cAMP-dependent protein kinase catalytic subunit PRKX (Homo sapiens) (UniProt P51817); details: at 1 µM
T2 sequence (whole entry): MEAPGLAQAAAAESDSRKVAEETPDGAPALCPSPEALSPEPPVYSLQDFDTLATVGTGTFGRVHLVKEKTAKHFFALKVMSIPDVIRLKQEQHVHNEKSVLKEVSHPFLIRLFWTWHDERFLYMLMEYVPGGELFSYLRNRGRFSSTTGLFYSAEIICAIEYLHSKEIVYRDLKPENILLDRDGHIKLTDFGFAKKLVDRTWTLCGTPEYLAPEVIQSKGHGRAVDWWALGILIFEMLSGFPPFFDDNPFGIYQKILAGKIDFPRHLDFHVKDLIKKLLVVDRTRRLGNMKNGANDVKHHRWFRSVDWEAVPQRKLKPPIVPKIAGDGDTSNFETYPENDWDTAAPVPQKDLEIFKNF

[14] = molecular target: T2, cAMP-dependent protein kinase catalytic subunit PRKX (Homo sapiens); details: at 10 µM
[15] = molecular target: Protein-tyrosine kinase 2-beta (Homo sapiens) (UniProt Q14289); details: at 1 µM
Sequence of Protein-tyrosine kinase 2-beta (Homo sapiens) (Q14289 whole entry, looked up): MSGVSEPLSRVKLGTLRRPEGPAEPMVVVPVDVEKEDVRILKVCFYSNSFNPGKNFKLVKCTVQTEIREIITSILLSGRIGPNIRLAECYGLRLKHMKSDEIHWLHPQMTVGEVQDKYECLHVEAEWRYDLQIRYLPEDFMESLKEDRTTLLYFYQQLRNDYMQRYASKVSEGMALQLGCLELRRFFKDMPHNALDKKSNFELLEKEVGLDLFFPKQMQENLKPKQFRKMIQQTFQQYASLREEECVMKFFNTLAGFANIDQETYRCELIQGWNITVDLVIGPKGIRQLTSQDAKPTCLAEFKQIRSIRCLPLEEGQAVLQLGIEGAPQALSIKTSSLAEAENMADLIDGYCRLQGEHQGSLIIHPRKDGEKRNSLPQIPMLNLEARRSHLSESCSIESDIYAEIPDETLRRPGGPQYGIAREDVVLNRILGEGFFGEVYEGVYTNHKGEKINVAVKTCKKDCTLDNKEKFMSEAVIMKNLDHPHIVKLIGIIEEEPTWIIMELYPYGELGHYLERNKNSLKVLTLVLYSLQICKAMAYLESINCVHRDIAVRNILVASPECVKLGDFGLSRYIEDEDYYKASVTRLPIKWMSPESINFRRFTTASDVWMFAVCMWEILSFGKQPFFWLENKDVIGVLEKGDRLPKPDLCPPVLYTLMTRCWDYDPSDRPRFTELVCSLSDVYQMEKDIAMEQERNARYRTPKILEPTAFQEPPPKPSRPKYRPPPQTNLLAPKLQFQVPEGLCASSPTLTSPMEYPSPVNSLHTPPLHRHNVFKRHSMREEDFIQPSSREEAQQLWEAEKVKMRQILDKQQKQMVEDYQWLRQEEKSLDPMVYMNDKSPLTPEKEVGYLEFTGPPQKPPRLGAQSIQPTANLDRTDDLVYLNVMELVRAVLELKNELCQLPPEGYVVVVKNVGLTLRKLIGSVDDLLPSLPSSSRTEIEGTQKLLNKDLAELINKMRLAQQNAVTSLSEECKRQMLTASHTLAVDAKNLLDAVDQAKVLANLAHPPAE

[16] = molecular target: Protein-tyrosine kinase 2-beta (Homo sapiens) (UniProt Q14289); details: at 10 µM
[17] = molecular target: Receptor-interacting serine/threonine-protein kinase 2 (Homo sapiens) (UniProt O43353); details: at 1 µM
[18] = molecular target: Receptor-interacting serine/threonine-protein kinase 2 (Homo sapiens) (UniProt O43353); details: at 10 µM
[19] = molecular target: Rho-associated protein kinase 1 (Homo sapiens) (UniProt Q13464); details: at 1 µM
Sequence of Rho-associated protein kinase 1 (Homo sapiens) (Q13464 2-1354 limits assumed): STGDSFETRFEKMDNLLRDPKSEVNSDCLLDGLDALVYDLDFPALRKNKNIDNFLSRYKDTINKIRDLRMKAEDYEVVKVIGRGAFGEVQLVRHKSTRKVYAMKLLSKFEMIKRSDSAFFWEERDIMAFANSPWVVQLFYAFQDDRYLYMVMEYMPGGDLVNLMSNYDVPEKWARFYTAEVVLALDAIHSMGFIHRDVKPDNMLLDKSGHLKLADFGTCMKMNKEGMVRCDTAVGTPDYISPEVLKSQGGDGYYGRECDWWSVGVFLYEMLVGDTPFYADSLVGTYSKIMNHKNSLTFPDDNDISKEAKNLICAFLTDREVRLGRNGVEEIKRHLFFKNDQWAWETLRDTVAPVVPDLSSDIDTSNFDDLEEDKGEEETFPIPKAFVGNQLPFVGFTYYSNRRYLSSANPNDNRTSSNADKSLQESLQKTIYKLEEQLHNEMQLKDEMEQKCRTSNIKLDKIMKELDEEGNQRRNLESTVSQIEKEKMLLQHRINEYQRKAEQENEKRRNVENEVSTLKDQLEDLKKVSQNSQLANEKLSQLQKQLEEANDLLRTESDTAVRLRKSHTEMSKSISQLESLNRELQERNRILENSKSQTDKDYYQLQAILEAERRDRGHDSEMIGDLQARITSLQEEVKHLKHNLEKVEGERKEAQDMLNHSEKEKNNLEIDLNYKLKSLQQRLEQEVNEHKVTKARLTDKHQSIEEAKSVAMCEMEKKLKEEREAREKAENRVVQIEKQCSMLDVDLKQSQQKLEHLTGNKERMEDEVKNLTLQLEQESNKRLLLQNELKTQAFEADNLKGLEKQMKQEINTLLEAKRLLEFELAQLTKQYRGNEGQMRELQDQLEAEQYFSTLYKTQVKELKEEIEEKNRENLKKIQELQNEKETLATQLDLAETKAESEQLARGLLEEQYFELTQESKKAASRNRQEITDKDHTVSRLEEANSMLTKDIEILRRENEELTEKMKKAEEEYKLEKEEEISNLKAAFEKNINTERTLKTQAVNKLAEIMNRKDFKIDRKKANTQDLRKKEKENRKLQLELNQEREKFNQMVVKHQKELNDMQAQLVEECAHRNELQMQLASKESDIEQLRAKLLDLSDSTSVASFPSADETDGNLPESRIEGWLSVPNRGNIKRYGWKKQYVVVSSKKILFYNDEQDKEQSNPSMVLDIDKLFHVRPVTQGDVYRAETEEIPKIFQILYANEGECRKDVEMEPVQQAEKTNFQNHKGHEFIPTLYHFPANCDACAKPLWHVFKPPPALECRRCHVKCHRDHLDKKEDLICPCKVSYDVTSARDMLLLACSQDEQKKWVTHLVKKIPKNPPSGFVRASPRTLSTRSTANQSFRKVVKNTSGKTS

[20] = molecular target: Rho-associated protein kinase 1 (Homo sapiens) (UniProt Q13464); details: at 10 µM

Row | Compound | residual activity [1] [%] | residual activity [2] [%] | residual activity [3] [%] | residual activity [4] [%] | residual activity [5] [%] | residual activity [6] [%] | residual activity [7] [%] | residual activity [8] [%] | residual activity [9] [%] | residual activity [10] [%] | residual activity [11] | residual activity [12] [%] | residual activity [13] [%] | residual activity [14] [%] | residual activity [15] [%] | residual activity [16] [%] | residual activity [17] [%] | residual activity [18] [%] | residual activity [19] [%] | residual activity [20] [%]
1 | CO[C@H]1[C@@H](OC)C[C@H](C)[C@@H](OC)C2=CC(=O)C=C(NC(=O)/C(C)=C/C=C/[C@H](OC)[C@@H](OC(N)=O)/C(C)=C/[C@@H]1C)C2=O | 97 | 100 | 85 | 93 | 99 | 129 | 98 | 96 | 86 | 70 | 99% (inactive) | 104 | 80 | 72 | 124 | 100 | 93 | 96 | 121 | 
2 | CN(C)c1ccc(/C=C2\C(=O)Nc3ccccc32)cc1 | 98 | 85 | 77 | 93 | 92 | 112 | 106 | 91 | 88 | 76 | 94% (inactive) | 88 | 92 | 66 | 103 | 47 | 103 | 83 | 132 | 123
3 | CC(=O)O/N=C1\C(=C2\C(=O)Nc3cc(Br)ccc32)Nc2ccccc21 | 92 | 70 | 92 | 87 | 134 | 67 | 84 | 84 | 79 | 76 | 92% (inactive) | 99 | 77 | 93 | 79 | 32 | 92 | 84 | 123 | 119
4 | Cc1ccc(S(=O)(=O)/C=C/C#N)cc1 | 114 | 111 | 97 | 95 | 111 | 103 | 91 | 102 | 92 | 102 | 103% (inactive) | 97 | 91 | 101 | 102 | 104 | 88 | 88 | 119 | 106
5 | Cn1cnc2cc3c(Nc4cccc(Br)c4)ncnc3cc21 | 95 | 98 | 75 | 63 | 84 | 97 | 92 | 88 | 105 | 82 | 95% (inactive) | 92 | 108 | 110 | 119 | 77 | 26 | 20 | 104 | 110
6 | CC(C)n1cnc2/c(=N/c3cccc(Cl)c3)nc(NCCO)[nH]c21 | 52 | 33 | 115 | 66 | 137 | 93 | 84 | 71 | 30 | 6 | 93% (inactive) | 57 | 82 | 65 | 56 | 18 | 77 | 68 | 113 | 82
7 | COc1ccc(S(=O)(=O)N(CCO)c2ccccc2CN(C)C/C=C/c2ccc(Cl)cc2)cc1 | 116 | 83 | 96 | 73 | 143 | 137 | 86 | 82 | 76 | 72 | 87% (inactive) | 96 | 88 | 51 | 109 | 96 | 92 | 91 | 134 | 124
8 | COc1cc2ncnc(Nc3ccc(O)c(Br)c3)c2cc1OC | 97 | 94 | 66 | 29 | 78 | 66 | 87 | 70 | 64 | 54 | 92% (inactive) | 88 | 90 | 66 | 85 | 42 | 20 | 8 | 116 | 102
9 | O=c1cc(-c2cccc3c2Sc2ccccc2S3)oc(N2CCOCC2)c1 | 96 | 100 | 93 | 30 | 68 | 29 | 102 | 85 | 95 | 99 | 107% (inactive) | 95 | 95 | 72 | 91 | 112 | 94 | 96 | 102 | 96
10 | COc1cc2ncnc(Nc3ccc(Oc4ccccc4)cc3)c2cc1OC | 95 | 123 | 81 | 132 | 135 | 142 | 95 | 93 | 74 | 72 | 87% (inactive) | 95 | 92 | 132 | 96 | 69 | 28 | 19 | 115 | 126
11 | O=C1NC(=O)c2cc(Nc3ccc(F)cc3)c(Nc3ccc(F)cc3)cc21 | 93 | 86 | 49 | 11 | 91 | 31 | 94 | 93 | 95 | 69 | 92% (inactive) | 80 | 90 | 48 | 119 | 81 | 76 | 42 | 108 | 123
12 | Cc1nc2cc3nc(-c4cccs4)cnc3cc2n1C | 94 | 111 | 100 | 101 | 90 | 121 | 101 | 102 | 118 | 85 | 101% (inactive) | 105 | 108 | 101 | 123 | 87 | 84 | 49 | 102 | 107
13 | O=C1NC(=O)c2c1c1c3ccccc3[nH]c1c1[nH]c3cc(Br)ccc3c21 | 114 | 71 | 28 | 13 | 27 | 6 | 29 | 14 | 90 | 90 | 96% (inactive) | 83 | 85 | 77 | 71 | 84 | 92 | 93 | 112 | 93
14 | COc1cc2ncnc(N3CCN(C(=O)Nc4ccc(Oc5ccccc5)cc4)CC3)c2cc1OC | 103 | 122 | 111 | 122 | 92 | 149 | 91 | 93 | 63 | 61 | 90% (inactive) | 92 | 77 | 113 | 122 | 104 | 84 | 70 | 124 | 
15 | O=C1NC(=O)/C(=C\c2ccc3nccnc3c2)S1 | 90 | 50 | 42 | 10 | 75 | 22 | 61 | 14 | 80 | 64 | 95% (inactive) | 85 | 67 | 27 | 124 | 103 | 56 | 21 | 109 | 107
16 | COc1ccc(C(=O)Nc2sc3c(c2C(N)=O)CCCC3)cc1OC | 78 | 84 | 80 | 97 | 87 | 114 | 92 | 97 | 94 | 75 | 90% (inactive) | 91 | 80 | 95 | 121 | 89 | 79 | 71 | 101 | 119
17 | CC[n+]1c(/C=C/N(C)c2ccccc2)n(-c2ccccc2)c2ccc(-c3nc4ccccc4s3)cc21 | 93 | 63 | 94 | 85 | 101 | 136 | 105 | 107 | 123 | 90 | 99% (inactive) | 103 | 108 | 63 | 139 | 83 | 93 | 88 | 110 | 102
18 | O=C1Nc2cc(Br)ccc2/C1=C1/Nc2ccccc2/C1=N\O | 55 | 24 | 67 | 78 | 106 | 85 | 78 | 81 | 79 | 81 | 100% (inactive) | 91 | 73 | 36 | 10 | 3 | 78 | 85 | 113 | 102
19 | COc1ccc(CNc2nc(N(CCO)CCO)nc3c2ncn3C(C)C)cc1 | 122 | 88 | 87 | 69 | 134 | 130 | 87 | 88 | 69 | 58 | 97% (inactive) | 95 | 95 | 101 | 83 | 85 | 83 | 78 | 121 | 109
20 | CCC(=O)Nc1ccc2ncnc(Nc3cccc(Br)c3)c2c1 | 90 | 108 | 80 | 86 | 104 | 94 | 92 | 85 | 93 | 71 | 89% (inactive) | 86 | 89 | 94 | 126 | 95 | 50 | 32 | 115 | 120
21 | CO[C@H]1C[C@@H]2CC[C@@H](C)[C@@](O)(O2)C(=O)C(=O)N2CCCC[C@H]2C(=O)O[C@H]([C@H](C)C[C@@H]2CC[C@@H](O)[C@H](OC)C2)CC(=O)[C@H](C)/C=C(\C)[C@@H](O)[C@@H](OC)C(=O)[C@H](C)C[C@H](C)/C=C/C=C/C=C/1C | 94 | 116 | 105 | 141 | 110 | 142 | 97 | 93 | 75 | 66 | 93% (inactive) | 94 | 98 | 94 | 119 | 99 | 84 | 84 | 127 | 140
22 | O=Nc1c(-c2c(O)[nH]c3ccccc23)[nH]c2ccccc12 | 25 | 12 | 76 | 47 | 68 | 38 | 94 | 90 | 83 | 103 | 96% (inactive) | 91 | 48 | 33 | 14 | 2 | 60 | 27 | 108 | 92
23 | Ic1cccc(CSc2nnc(-c3ccncc3)o2)c1 | 106 | 84 | 104 | 73 | 93 | 86 | 78 | 84 | 72 | 74 | 87% (inactive) | 94 | 57 | 71 | 103 | 101 | 82 | 78 | 113 | 98
24 | CNc1cc2c(Nc3cccc(Br)c3)ncnc2cn1 | 104 | 107 | 64 | 42 | 86 | 88 | 96 | 81 | 99 | 94 | 90% (inactive) | 91 | 95 | 75 | 116 | 64 | 43 | 38 | 110 | 126
25 | Cc1ccc(NC2=CC(=O)c3sc(C)nc3C2=O)cc1 | 114 | 92 | 94 | 85 | 99 | 111 | 91 | 92 | 87 | 89 | 97% (inactive) | 91 | 102 | 97 | 108 | 102 | 81 | 89 | 117 | 102
26 | Cc1nc(-c2ccccc2)c(-c2ccncc2)o1 | 109 | 95 | 78 | 60 | 121 | 117 | 93 | 99 | 92 | 93 | 106% (inactive) | 96 | 86 | 85 | 91 | 79 | 58 | 25 | 124 | 108
